MsrA inhibitor: inhibits bovine methionine sulfoxide reductase A. purified bovine MsrA, absorbance read-out. inhibition, % at 15.5 µM. hit rate 0.75% among 360,000. AID 651718
PG9 Ab binder: binds the HIV-1 gp120 antibody PG9; TR-FRET gp120-PG9 antibody binding; inhibition, % at 6.7 µM; hit rate 0.43% among 360,000; AID 624416; in the data active means inhibition above about 8.5%
rCAG RNA binder: binds r(CAG) RNA repeats. r(CAG) RNA repeat, TO-PRO-1 dye displacement fluorescence. inhibition, % at 3 µM. hit rate 1.3% among 370,000. AID 651821;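 active means inhibition above the plate cutoff, the mean of all test compounds on that plate plus 3 SD, cut at about 35% in these data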;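 further: higher means more dye released from RNA so lower well fluorescence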
MsrA act: activators of bovine methionine sulfoxide reductase A | purified bovine MsrA, absorbance read-out | activation, % at 10.6 µM | hit rate 0.3% among 360,000 | AID 602163; in the data active means activation above about 7.5%
sPLA2-III inh: Inhibits HGIII-sPLA2 liposome hydrolysis, primary screen; Q9NZ20; QFRET BODIPY PC-A2 liposome hydrolysis, fluorescence; inhibition, % at 12.2 µM; hit rate 0.56% among 370,000;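 active means inhibition above mean plus 3 SD of compounds lying within the high and low control bounds, cut at about 19% in these data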
Target sequence (Q9NZ20 whole entry, looked up): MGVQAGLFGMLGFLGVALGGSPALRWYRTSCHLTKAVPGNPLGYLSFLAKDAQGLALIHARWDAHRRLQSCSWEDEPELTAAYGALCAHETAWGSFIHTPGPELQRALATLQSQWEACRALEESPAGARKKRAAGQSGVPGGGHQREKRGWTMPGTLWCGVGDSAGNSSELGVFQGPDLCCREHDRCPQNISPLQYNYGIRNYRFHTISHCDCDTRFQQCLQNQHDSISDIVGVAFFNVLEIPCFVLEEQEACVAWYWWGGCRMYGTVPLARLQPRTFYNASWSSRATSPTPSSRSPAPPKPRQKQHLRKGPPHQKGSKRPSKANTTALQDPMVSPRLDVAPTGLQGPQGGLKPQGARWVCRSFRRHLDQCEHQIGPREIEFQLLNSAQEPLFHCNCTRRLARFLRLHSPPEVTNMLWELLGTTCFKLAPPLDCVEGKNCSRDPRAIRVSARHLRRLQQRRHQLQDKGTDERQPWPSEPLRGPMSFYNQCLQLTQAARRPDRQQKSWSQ
MsrA inh confirm: confirmation of bovine MsrA inhibitors | inhibition, % at 15.5 µM | shares compounds with MsrA inhibitor | purified bovine MsrA, absorbance read-out | hit rate 41% among 2,300;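 further: coupled to thioredoxin reductase with NADPH and selenocystamine and DMSO as substrate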
Large screens that a line does not name were inactive (follow-up assays come after a bar, where shown); ! = not confirmed by another sample. Compounds with a hit are over-represented: about 3.2% of the library has one in this group of screens. Unless noted, no stated cut-off is given here; in the data, active means inhibition above about 4.5%; inactive means the rest.

CN(Cc1ccccc1)C(=O)OCc1cn(Cc2cccc(F)c2)nn1	none (no result: MsrA inhibitor, PG9 Ab binder, MsrA act)
C/C(CCC(C)C)=N\Nc1ccc(S(N)(=O)=O)cc1[N+](=O)[O-]	MsrA inhibitor 10.3 | MsrA inh confirm 7.8
Nc1ccccc1Nc1ccc([N+](=O)[O-])cc1[N+](=O)[O-]	MsrA inhibitor 16.5 | MsrA inh confirm 9.4
CCOC(=O)c1cc2c(ccc3ccccc32)oc1=O	MsrA inhibitor 20.0 | MsrA inh confirm 13.4
O=C(NCCc1ccccn1)c1ccc2c(c1)ncn2C1CCCCC1	none (no result: MsrA inhibitor, PG9 Ab binder, MsrA act)
CC(=O)Nc1ccc2[nH]c3ccccc3c2c1	none
OC(c1cccc(F)c1)c1ncc(-c2ccc(C(F)(F)F)cc2)[nH]1 (centres undefined)	none
COC(=O)C(CCSC)NC(=O)c1cc2c(n(-c3ccc(C)cc3)c1=O)CCCC2=O (centres undefined)	MsrA inhibitor 5.5 | MsrA inh confirm inactive
CCOc1ccc(/C=C(\C)C(=O)c2c(C)cc(C)[nH]c2=O)cc1	MsrA inhibitor 6.2 | MsrA inh confirm inactive
O=C(NCc1cccs1)C1CCC(CNS(=O)(=O)c2cccc3cccnc23)CC1 (centres undefined)	none (no result: MsrA inhibitor, PG9 Ab binder, MsrA act)
CC(C)CCN(C)C1CCN(C(=O)Nc2ccc3c(c2)OCO3)CC1	none (no result: MsrA inhibitor, PG9 Ab binder, MsrA act)
COc1ccc(C(=O)N/C(=C\c2ccc3c(c2)OCO3)C(=O)Nc2ccc(C(=O)O)cc2)cc1	none
COC(=O)CC/C(C)=N\Nc1ccc([N+](=O)[O-])cc1[N+](=O)[O-]	MsrA inhibitor 6.3 | MsrA inh confirm 9.5
COc1ccc2cc3[n+](cc2c1OC)CCc1cc2c(cc1-3)OCO2	MsrA inhibitor 6.6! | MsrA inh confirm 5.4
CC(=O)c1ccc(N2CCN(S(=O)(=O)c3cccc4nsnc34)CC2)cc1	MsrA inhibitor 4.7 | MsrA inh confirm inactive
O=C(OCCN1CCN(C2CN(Cc3cn(Cc4ccccc4C(F)(F)F)nn3)S(=O)(=O)C2)CC1)c1cc2ccccc2o1 (centres undefined)	none (no result: MsrA inhibitor, PG9 Ab binder, MsrA act)
C=CCOC(=O)N[C@H](c1ccc(-c2ccccc2)cc1)[C@H](C)/C=C/CC(=O)OC	none (no result: MsrA inhibitor, PG9 Ab binder, MsrA act)
Cc1[nH]c2ccccc2c1/C=N\NC(=O)c1ccccc1Cl	none
O=C1C(Cl)=C(NCCCN2CCOCC2)C(=O)N1CCc1ccccc1	MsrA inhibitor 27 | MsrA inh confirm 25
Cc1ccc(OCC(=O)NS(=O)(=O)c2ccccc2)cc1	none
C[C@@H]1CC(=O)NN=C1c1ccc(NN=C(C#N)C#N)cc1	none (no result: MsrA inhibitor, PG9 Ab binder, MsrA act)
CCCCc1cc(=O)oc2c(CN3CCCC3)c(O)c(Cl)cc12	none
O=C(NCc1ccccc1)/C(=C\c1ccc(O)cc1)NC(=O)c1ccco1	MsrA inhibitor 4.8 | MsrA inh confirm inactive
COc1ccccc1S(=O)(=O)N(C)C[C@@H]1OCc2cnnn2CCCC(=O)N([C@@H](C)CO)C[C@H]1C	none
C/C(=N\NC(=O)c1cccnc1)c1cc2ccccc2o1	MsrA inhibitor 6.7 | MsrA inh confirm 6.0
S=C(NCCCN1CCOCC1)Nc1cccc(Cl)c1	none
Cc1ccccc1-c1nc(C#N)c(N2CCCCC2)o1	MsrA inhibitor 8.4 | MsrA inh confirm 8.6
CCCCOc1ccc(C(=O)NC2CCCCN(Cc3ccc(C)cc3)C2=O)cc1 (centres undefined)	none (no result: MsrA inhibitor, PG9 Ab binder, MsrA act)
C/C(=N/O)c1cc(C(C)(C)C)c(O)c(C(C)(C)C)c1	MsrA inhibitor 11.9 | MsrA inh confirm 11.4
CCOC(=O)N=Nc1c2ccccc2c2nc3no[nH]c3nc12	MsrA inhibitor 14 | MsrA inh confirm 18
COC(=O)c1ccccc1NC(=O)NCC1CCN(Cc2ccc(OC)cc2)CC1	none (no result: MsrA inhibitor, PG9 Ab binder, MsrA act)
C/C(=N\NC(=O)c1ccc(NS(=O)(=O)c2cccs2)cc1)c1ccc(O)cc1O	MsrA inhibitor 5.5 | MsrA inh confirm 4.7
O=C(NCCC1=CCCCC1)c1ccc(=O)oc1	MsrA inhibitor 6.9 | MsrA inh confirm 7.1
Cc1ccc(C2=N/C(=C/N3CCOCC3)C(=O)O2)cc1	MsrA inhibitor 6.5 | MsrA inh confirm 7.6
C/C(=N\Nc1ccc(S(N)(=O)=O)cc1[N+](=O)[O-])c1ccc2c(c1)OCO2	MsrA inhibitor 20.6 | MsrA inh confirm 15.3
Cc1cccc(Cn2cc(COC(=O)Nc3ccc(F)cc3)nn2)c1	none (no result: MsrA inhibitor, PG9 Ab binder, MsrA act)
O=C(Nc1ccc(Cl)cc1)Nc1ccc(S(=O)(=O)Nc2ncccn2)cc1	none
C#CCN1C=C(C(=O)OCC)C(C)NS1(=O)=O (centres undefined)	none

Assay outcomes as filed in PubChem BioAssay.
